What all share (assay type): functional
Assay [1] concerns Plasmodium falciparum. As to the kind of experiment: GSK_TCMDC: Inhibition of Plasmodium falciparum 3D7 in whole red blood cells, using parasite LDH activity as an index of growth. Test compounds present at 2uM.
The test system of assay [2] is Plasmodium falciparum. In words: GSK_TCMDC: Inhibition of Plasmodium falciparum Dd2 in whole red blood cells, using parasite LDH activity as an index of growth. Test compounds present at 2uM.
The test system of a further assay is HepG2. As to the kind of experiment: GSK_TCMDC: Percent inhibition of human HepG2 cell line. Test compounds present at 10uM.

In general, Inhibition refers to how much of the control response was suppressed. Read a low Inhibition as little suppression. Consider `O=C(/C=C/c1ccc(Cl)c(Cl)c1)N1CCC(NCc2ccc3[nH]ccc3c2)CC1`, for which the Inhibition was found to be 97% in the assay with Plasmodium falciparum [1], 1% in the assay on Plasmodium falciparum [2] and 44% in the assay on HepG2.
In the same order, the values of `CC(=O)Nc1ccc(OCCN(Cc2ccccc2C(F)(F)F)c2ccc(C#N)c(C(F)(F)F)c2)c(Cl)c1` are 98%, 78% and 0%.
Consider `O=C(/C=C/c1ccc(Cl)c(Cl)c1)NCCCCCN1CCC(NC(=O)Nc2ccccc2F)CC1`, for which the Inhibition in the assay with Plasmodium falciparum [1] stood at 95%; in the assay with Plasmodium falciparum [2], 25%; with HepG2 it was 14%.
Turning to `Br.CCC(ON1C(N)=NC(N)=NC1(C)C)c1ccc(Cl)cc1` (configuration not stated), the Inhibition was 91% with Plasmodium falciparum [1], 90% with Plasmodium falciparum [2] and 68% with HepG2.
The matching figures for `CCCC(=O)Nc1ccc(OCCCN(Cc2ccccc2C(F)(F)F)c2ccc(C#N)c(C(F)(F)F)c2)cc1`: 89%, 79% and 0%.
As to `CON=Cc1sc(CNCCCN=c2cc(O)c3ccccc3[nH]2)c(C)c1Br.Cl`, the Inhibition in the assay with Plasmodium falciparum [1] came out at 96%; with Plasmodium falciparum [2], 63%; with HepG2, 0%.
`N#Cc1ccc(CN2CCC(Oc3ccc(NC(=O)c4cccs4)cc3Cl)CC2)cc1.O=C(O)C(F)(F)F`: the results for the Inhibition in the assay on Plasmodium falciparum [1], in the assay with Plasmodium falciparum [2] and with HepG2 were 95%, 96% and 26%, respectively.
As to `O=C(Nc1ccc(OC2CCN(Cc3ccsc3)C2)c(Cl)c1)c1cccs1.O=C(O)C(F)(F)F` (configuration not stated), the Inhibition with Plasmodium falciparum [1] is given as 91%; with Plasmodium falciparum [2], 87%; with HepG2, 0%.
For the compound `COc1ccc2[nH]c(C)cc(=NN=Cc3cccc(F)c3)c2c1`, the Inhibition in the assay on Plasmodium falciparum [1] was 100%; in the assay with Plasmodium falciparum [2], 100%; with HepG2 it was 2%.
`CC1CCCCN1CCCNC(=O)c1cccc(-c2cc3cc(Cl)c(Cl)cc3[nH]2)c1.O=C(O)C(F)(F)F` (configuration not stated): the Inhibition with Plasmodium falciparum [1] was found to be 94%; in the assay with Plasmodium falciparum [2] it was 7%; with HepG2, 22%.
Consider `CCOC(=O)c1ccc(N2CCN(CCCNC(=O)/C(=C/C=C/c3cc4cc(Cl)c(Cl)cc4[nH]3)OC)CC2)cc1`, for which the Inhibition in the assay with Plasmodium falciparum [1] was found to be 93%; in the assay with Plasmodium falciparum [2], 72%; in the assay with HepG2 it was 39%.
`Cn1nccc1C(=O)NCCNCc1cccc(-c2cccc(-c3nc4cc(F)ccc4[nH]3)c2)c1.O=C(O)C(F)(F)F`: the Inhibition in the assay with Plasmodium falciparum [1] amounted to 100%; in the assay on Plasmodium falciparum [2], 7%; in the assay on HepG2, 38%.
On to `CC(C)CCN1CCC(Oc2ccc(NC(=O)c3ccccc3)cc2Cl)CC1.O=C(O)C(F)(F)F`, for which the values for the Inhibition with Plasmodium falciparum [1], in the assay with Plasmodium falciparum [2] and in the assay on HepG2 were 87%, 88% and 17%, respectively.
Turning to `Cc1ccc(NC(=O)c2ccc3ncccc3c2)cc1OC1CCN(Cc2ccc(F)cc2)C1.O=C(O)C(F)(F)F` (configuration not stated), the Inhibition in the assay with Plasmodium falciparum [1] is given as 83%; in the assay with Plasmodium falciparum [2], 28%; in the assay on HepG2, 11%.
Take `Cc1cc(N2Cc3ccccc3C2)nc(Nc2cccc(C#N)c2)n1`: the Inhibition was 100% in the assay on Plasmodium falciparum [1], 97% in the assay with Plasmodium falciparum [2] and 6% with HepG2.
In the case of `Cl.O=c1n(CC2CCCCC2)c2cc(Cl)cc(OCCNc3ccncc3)c2n1CC1CCCCC1`, the Inhibition came to 100% with Plasmodium falciparum [1], 64% with Plasmodium falciparum [2] and 2% with HepG2.
As to `CCOC(=O)c1cnc2c(OC)cc(OC)c(Cl)c2c1Nc1cccc(C)c1C`, the Inhibition with Plasmodium falciparum [1] amounted to 100%; in the assay with Plasmodium falciparum [2] it was 99%; in the assay with HepG2, 5%.
In the same order, the values of `COc1ccc(CNCc2ccc(-c3cccc(-c4nc5ccccc5[nH]4)c3)cc2)cc1.O=C(O)C(F)(F)F` are 100%, 85% and 57%.
Regarding `COc1ccc2nccc([C@@H](O)CN3CCC(NCc4cc5cccc(OCc6ccccc6)c5[nH]4)CC3)c2c1`, the figures for the Inhibition in the assay on Plasmodium falciparum [1], in the assay on Plasmodium falciparum [2] and with HepG2 were 100%, 40% and 13%, respectively.
Regarding `C=CCN1C(=O)C(C(C)=O)=C(O)C1c1ccccc1` (configuration not stated), the Inhibition is 93% in the assay on Plasmodium falciparum [1], 97% with Plasmodium falciparum [2] and 41% in the assay on HepG2.
Turning to `CN1CCN(Cc2ccc(-c3cc4c(Nc5ccc(OCc6cccc(F)c6)c(Cl)c5)ncnc4s3)[nH]2)CC1`, the Inhibition with Plasmodium falciparum [1] was determined as 100%; in the assay on Plasmodium falciparum [2], 99%; in the assay on HepG2, 23%.
Take `CCOc1cc(C(=O)NCc2cccc(C(F)(F)F)c2)ccc1-c1nc2cc(Cl)ccc2[nH]1`: the Inhibition with Plasmodium falciparum [1] amounted to 88%; in the assay with Plasmodium falciparum [2], 31%; with HepG2, 7%.
The matching figures for `Cl.N=C(N)NN=C1C=Cc2cccc3cccc1c23`: 100%, 49% and 9%.
In the case of `CN(C1CCC(NC(=O)/C=C/c2ccccc2)CC1)C1CC2(CCN(C(=O)OC(C)(C)C)CC2)c2ccccc21` (configuration not stated), the Inhibition with Plasmodium falciparum [1] is reported as 95%; in the assay on Plasmodium falciparum [2], 95%; in the assay on HepG2, 16%.
As to `OC(CNc1cccc(Cl)c1)Cn1c2ccc(Cl)cc2c2cc(Cl)ccc21` (configuration not stated), the Inhibition was 95% with Plasmodium falciparum [1], 33% in the assay on Plasmodium falciparum [2] and 8% in the assay on HepG2.
With `CN1CCC(C(=O)Nc2ccc(-c3cccc(-c4nc5cc(C(F)(F)F)ccc5[nH]4)c3)cc2)CC1`, the Inhibition in the assay with Plasmodium falciparum [1] is 100%; in the assay on Plasmodium falciparum [2], 97%; with HepG2, 28%.
The matching figures for `Cc1ccc(O)cc1Nc1ccnc2ccc(-c3cccc(CN(C)C)c3)cc12`: 100%, 99% and 0%.
`Cc1cc(N)ncc1-c1ccc(NC(=O)Nc2cc(C(F)(F)F)ccc2F)cc1.O=C(O)C(F)(F)F`: the figures for the Inhibition with Plasmodium falciparum [1], in the assay with Plasmodium falciparum [2] and in the assay on HepG2 were 100%, 23% and 15%, respectively.
With `CC(Cc1ccc(NC(=O)c2ccc(CC(C)NCc3ccc(Cl)c(Cl)c3)cc2)cc1)NCCc1cccc(Cl)c1` (configuration not stated), the Inhibition with Plasmodium falciparum [1] was found to be 92%; in the assay on Plasmodium falciparum [2], 33%; in the assay with HepG2, 26%.
